For test [1], the target named is T1, Muscle, skeletal receptor tyrosine-protein kinase (Homo sapiens) (UniProt O15146).
T1 sequence (whole entry): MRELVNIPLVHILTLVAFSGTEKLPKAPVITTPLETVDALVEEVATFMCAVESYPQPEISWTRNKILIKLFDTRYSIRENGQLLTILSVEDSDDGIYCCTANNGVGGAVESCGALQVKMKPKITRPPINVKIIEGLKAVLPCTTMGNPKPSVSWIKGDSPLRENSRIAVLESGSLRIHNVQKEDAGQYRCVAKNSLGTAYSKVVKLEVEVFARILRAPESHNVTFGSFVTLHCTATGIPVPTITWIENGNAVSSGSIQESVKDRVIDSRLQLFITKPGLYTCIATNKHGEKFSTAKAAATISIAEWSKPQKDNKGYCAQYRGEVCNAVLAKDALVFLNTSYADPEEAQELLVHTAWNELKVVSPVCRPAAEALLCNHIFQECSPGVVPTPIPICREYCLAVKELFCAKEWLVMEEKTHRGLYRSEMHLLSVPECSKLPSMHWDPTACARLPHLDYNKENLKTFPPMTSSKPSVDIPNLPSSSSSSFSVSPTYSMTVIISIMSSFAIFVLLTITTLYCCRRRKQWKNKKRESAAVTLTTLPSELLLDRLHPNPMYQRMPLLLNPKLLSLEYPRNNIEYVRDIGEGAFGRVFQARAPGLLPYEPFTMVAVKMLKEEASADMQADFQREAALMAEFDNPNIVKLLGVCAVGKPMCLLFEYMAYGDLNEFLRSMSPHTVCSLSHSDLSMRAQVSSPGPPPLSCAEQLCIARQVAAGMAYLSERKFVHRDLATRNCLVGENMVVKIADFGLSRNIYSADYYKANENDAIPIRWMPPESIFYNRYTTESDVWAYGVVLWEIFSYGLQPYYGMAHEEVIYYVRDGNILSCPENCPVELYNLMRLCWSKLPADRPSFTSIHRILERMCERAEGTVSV
Conditions: at 1 µM.

Test [2] has as its target T1, Muscle, skeletal receptor tyrosine-protein kinase (Homo sapiens). Conditions: at 10 µM.
Test [3] has as its target T2, Serine/threonine-protein kinase Nek11 (Homo sapiens) (UniProt Q8NG66).
T2 sequence (whole entry): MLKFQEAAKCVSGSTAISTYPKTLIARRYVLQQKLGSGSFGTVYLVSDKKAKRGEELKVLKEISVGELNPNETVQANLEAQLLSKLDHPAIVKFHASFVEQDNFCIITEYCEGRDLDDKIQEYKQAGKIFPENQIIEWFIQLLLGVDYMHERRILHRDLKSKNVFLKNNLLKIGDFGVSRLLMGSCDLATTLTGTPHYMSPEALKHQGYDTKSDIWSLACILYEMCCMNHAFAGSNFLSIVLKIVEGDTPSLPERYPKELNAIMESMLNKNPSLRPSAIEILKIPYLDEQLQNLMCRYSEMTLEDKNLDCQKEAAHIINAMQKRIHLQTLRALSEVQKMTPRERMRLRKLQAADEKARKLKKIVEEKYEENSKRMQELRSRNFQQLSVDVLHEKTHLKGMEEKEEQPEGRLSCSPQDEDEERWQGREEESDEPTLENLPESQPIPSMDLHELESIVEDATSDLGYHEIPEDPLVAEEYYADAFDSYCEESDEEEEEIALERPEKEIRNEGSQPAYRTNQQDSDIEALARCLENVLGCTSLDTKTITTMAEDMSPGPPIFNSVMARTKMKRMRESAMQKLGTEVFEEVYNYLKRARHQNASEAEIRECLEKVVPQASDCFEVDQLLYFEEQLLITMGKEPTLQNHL
Particulars: at 1 µM.

The target of test [4] is T2, Serine/threonine-protein kinase Nek11 (Homo sapiens). Conditions: at 10 µM.
Test [5] concerns the target T3, Serine/threonine-protein kinase Nek2 (Homo sapiens) (UniProt P51955).
T3 sequence (whole entry): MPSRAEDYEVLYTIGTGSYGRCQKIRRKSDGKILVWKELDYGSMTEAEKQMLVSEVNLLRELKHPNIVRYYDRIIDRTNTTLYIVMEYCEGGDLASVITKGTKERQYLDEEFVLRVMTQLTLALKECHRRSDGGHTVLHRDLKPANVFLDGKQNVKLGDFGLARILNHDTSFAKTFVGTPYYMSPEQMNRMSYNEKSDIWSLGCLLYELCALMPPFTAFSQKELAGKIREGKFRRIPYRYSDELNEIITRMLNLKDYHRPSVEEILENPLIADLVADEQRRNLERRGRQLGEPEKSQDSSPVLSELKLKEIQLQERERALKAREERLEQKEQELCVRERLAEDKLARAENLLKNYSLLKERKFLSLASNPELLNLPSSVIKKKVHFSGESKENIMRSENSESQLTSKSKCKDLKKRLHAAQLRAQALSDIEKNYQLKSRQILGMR
Particulars: at 1 µM.

Test [6] deals with T3, Serine/threonine-protein kinase Nek2 (Homo sapiens). Particulars: at 10 µM.
In test [7] the target is T4, Serine/threonine-protein kinase Nek3 (Homo sapiens) (UniProt P51956).
T4 sequence (whole entry): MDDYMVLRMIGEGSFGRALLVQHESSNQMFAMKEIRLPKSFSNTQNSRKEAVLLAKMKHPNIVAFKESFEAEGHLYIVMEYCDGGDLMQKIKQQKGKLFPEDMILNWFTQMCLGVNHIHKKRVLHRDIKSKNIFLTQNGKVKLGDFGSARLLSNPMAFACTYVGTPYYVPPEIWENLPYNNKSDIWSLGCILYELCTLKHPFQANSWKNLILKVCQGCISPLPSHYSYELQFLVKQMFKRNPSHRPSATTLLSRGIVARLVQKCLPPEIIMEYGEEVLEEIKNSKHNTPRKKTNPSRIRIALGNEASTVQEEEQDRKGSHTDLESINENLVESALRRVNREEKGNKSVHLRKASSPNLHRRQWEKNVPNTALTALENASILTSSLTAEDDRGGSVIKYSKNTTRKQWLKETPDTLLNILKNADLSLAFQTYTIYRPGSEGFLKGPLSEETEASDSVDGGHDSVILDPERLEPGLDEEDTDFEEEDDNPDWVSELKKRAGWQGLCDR
Particulars: at 1 µM.

Test [8] addresses T4, Serine/threonine-protein kinase Nek3 (Homo sapiens). Particulars: at 10 µM.
For test [9], the target named is Serine/threonine-protein kinase tousled-like 2 (Homo sapiens) (UniProt Q86UE8). Conditions: at 1 µM.
Chain of Serine/threonine-protein kinase tousled-like 2 (Homo sapiens) (Q86UE8 whole entry, looked up): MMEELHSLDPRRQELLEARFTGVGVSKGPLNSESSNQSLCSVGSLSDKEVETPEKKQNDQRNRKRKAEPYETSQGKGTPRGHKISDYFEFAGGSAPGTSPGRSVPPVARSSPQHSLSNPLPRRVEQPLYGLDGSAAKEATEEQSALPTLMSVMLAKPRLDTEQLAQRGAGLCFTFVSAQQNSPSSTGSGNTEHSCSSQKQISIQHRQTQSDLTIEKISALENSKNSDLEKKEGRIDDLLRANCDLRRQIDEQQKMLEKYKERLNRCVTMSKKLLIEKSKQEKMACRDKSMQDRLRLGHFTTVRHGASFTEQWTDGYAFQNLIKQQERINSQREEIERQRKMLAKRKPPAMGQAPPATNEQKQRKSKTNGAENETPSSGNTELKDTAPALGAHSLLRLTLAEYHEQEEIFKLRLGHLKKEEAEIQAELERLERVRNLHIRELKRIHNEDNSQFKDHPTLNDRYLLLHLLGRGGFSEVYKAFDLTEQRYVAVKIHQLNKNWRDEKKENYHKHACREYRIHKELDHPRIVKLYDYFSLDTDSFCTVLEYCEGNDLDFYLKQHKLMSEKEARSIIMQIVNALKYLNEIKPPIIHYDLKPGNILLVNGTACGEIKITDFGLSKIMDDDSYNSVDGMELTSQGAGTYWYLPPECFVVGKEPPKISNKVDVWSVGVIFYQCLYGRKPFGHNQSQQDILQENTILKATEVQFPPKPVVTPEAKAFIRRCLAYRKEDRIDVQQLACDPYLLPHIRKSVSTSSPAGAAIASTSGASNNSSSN
Test [10] has the same target. Conditions: at 10 µM.
Test [11] deals with T5, Testis-specific serine/threonine-protein kinase 1 (Homo sapiens) (UniProt Q9BXA7).
T5 sequence (whole entry): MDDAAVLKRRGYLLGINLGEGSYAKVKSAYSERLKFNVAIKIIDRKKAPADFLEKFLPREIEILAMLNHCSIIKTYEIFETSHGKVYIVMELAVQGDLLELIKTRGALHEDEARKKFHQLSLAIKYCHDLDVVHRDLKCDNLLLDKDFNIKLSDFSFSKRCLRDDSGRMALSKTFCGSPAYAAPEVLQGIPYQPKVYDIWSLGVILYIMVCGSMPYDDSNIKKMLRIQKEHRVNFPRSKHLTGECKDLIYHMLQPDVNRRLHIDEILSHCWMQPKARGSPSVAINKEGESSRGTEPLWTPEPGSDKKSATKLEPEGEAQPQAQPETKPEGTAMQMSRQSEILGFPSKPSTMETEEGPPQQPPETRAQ
Conditions: at 1 µM.

The target in test [12] is T5, Testis-specific serine/threonine-protein kinase 1 (Homo sapiens). Particulars: at 10 µM.
Test [13] addresses T6, Testis-specific serine/threonine-protein kinase 2 (Homo sapiens) (UniProt Q96PF2).
T6 sequence (whole entry): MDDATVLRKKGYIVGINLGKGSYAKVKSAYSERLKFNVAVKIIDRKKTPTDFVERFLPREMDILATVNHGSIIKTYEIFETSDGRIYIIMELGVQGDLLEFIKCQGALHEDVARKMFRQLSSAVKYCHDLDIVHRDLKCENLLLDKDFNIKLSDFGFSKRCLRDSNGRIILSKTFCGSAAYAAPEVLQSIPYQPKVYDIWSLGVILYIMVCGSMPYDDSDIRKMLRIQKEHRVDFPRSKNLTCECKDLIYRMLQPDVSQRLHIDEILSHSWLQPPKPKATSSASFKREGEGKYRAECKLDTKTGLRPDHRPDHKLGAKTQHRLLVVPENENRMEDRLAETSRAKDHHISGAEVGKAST
Conditions: at 10 µM.

Test [14] addresses T7, Tyrosine-protein kinase Tec (Homo sapiens) (UniProt P42680).
T7 sequence (whole entry): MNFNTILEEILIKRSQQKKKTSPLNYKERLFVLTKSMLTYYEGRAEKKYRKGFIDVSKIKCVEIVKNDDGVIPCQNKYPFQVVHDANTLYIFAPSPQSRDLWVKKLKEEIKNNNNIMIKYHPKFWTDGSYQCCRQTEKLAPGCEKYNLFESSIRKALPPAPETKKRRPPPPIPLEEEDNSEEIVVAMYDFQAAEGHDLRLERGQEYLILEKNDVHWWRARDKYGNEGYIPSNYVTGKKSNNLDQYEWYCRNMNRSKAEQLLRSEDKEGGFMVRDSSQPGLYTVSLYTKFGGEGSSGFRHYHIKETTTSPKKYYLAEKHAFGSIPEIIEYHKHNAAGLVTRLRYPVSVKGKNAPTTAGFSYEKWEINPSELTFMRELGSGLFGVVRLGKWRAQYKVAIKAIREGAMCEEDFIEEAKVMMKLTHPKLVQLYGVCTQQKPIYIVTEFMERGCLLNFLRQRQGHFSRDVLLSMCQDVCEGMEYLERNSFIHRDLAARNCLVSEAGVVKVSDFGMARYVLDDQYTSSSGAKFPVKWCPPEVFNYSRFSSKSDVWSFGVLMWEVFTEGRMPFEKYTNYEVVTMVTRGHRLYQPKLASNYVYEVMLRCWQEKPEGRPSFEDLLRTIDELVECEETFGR
Particulars: at 1 µM.

Test [15] has as its target T7, Tyrosine-protein kinase Tec (Homo sapiens). Conditions: at 10 µM.
In test [16] the target is Angiopoietin-1 receptor (Homo sapiens) (UniProt Q02763). Conditions: at 1 µM.
Chain of Angiopoietin-1 receptor (Homo sapiens) (Q02763 whole entry): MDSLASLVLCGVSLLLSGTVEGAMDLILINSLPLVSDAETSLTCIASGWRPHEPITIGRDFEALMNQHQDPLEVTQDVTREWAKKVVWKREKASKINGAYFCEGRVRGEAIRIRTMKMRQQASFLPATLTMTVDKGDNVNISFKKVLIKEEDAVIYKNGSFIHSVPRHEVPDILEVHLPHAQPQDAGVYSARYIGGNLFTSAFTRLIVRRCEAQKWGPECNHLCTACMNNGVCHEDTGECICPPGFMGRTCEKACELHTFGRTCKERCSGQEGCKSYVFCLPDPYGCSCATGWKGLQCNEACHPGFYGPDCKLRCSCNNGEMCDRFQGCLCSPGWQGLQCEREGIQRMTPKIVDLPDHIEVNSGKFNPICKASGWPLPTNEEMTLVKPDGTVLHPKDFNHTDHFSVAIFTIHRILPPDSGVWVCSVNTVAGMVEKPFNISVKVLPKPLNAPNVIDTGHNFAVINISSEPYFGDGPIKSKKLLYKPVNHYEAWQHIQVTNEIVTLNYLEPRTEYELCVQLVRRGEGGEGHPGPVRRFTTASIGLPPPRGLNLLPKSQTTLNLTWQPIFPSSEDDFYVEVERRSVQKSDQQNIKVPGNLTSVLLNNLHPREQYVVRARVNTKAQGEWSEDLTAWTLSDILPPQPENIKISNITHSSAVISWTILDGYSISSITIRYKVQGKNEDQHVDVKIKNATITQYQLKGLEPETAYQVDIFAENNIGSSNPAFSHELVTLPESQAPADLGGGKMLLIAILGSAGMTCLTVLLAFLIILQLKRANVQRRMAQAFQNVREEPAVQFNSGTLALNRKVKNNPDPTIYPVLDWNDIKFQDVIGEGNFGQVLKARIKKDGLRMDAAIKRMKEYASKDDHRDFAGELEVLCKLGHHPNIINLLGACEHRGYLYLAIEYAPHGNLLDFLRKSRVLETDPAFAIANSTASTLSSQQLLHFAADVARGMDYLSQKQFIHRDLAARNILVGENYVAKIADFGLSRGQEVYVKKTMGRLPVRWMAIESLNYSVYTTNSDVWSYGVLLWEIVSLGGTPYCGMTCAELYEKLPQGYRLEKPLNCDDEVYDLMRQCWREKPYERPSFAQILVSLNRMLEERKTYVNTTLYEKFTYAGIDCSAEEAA
For test [17] the target is unchanged. Conditions: at 10 µM.
Test [18] deals with High affinity nerve growth factor receptor (Homo sapiens) (UniProt P04629). Particulars: at 1 µM.
Chain of High affinity nerve growth factor receptor (Homo sapiens) (P04629 33-796 limits assumed): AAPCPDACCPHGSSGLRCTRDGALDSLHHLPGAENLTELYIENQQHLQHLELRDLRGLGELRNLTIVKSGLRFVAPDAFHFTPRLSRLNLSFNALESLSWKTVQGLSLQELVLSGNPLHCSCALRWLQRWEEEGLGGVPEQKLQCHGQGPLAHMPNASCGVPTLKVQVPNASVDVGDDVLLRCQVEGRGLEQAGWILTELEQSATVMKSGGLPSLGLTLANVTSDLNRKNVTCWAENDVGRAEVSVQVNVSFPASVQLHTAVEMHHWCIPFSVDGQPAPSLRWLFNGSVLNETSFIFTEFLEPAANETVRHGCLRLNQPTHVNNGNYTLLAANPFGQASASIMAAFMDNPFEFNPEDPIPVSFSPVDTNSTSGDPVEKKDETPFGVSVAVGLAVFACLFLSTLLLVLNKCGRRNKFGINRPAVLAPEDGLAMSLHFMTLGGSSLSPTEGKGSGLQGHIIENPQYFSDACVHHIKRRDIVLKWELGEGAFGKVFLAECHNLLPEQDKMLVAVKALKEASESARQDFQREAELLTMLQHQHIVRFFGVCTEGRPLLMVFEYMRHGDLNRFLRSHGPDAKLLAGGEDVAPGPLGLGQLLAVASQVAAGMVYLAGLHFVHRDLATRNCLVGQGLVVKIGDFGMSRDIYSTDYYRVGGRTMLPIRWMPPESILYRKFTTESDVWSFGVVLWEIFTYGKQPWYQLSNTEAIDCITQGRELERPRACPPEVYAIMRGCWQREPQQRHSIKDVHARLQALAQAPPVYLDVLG
Test [19] shares this target. Particulars: at 10 µM.
For test [20], the target named is BDNF/NT-3 growth factors receptor (Homo sapiens) (UniProt Q16620). Conditions: at 1 µM.
Chain of BDNF/NT-3 growth factors receptor (Homo sapiens) (Q16620 32-822 limits assumed): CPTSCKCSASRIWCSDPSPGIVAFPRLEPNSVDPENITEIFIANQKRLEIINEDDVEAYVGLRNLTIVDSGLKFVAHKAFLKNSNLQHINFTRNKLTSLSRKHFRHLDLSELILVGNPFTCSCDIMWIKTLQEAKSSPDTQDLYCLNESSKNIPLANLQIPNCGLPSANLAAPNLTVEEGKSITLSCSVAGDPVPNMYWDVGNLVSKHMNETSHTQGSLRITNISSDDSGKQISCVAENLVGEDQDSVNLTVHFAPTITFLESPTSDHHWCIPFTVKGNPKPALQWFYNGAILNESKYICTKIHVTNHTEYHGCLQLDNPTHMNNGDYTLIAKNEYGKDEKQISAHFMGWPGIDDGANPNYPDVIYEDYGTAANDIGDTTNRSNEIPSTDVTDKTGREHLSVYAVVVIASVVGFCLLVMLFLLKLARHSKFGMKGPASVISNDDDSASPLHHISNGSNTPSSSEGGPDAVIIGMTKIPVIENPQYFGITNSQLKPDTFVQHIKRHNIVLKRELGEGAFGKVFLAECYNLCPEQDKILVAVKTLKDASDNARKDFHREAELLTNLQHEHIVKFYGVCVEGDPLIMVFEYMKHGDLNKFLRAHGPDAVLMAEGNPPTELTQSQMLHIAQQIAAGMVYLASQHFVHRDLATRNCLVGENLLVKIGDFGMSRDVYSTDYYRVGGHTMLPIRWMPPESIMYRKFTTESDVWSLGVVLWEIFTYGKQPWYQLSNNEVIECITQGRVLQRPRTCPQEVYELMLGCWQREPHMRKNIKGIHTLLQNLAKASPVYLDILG

With `CC(C)n1cnc2c(NCc3ccccc3)nc(NCCCO)nc21`, the residual activity in [1] worked out at 82%; in test [2] it was 86%; in test [3], 57%; in test [4] it was 72%; in test [5], 96%; in test [6], 82%. The residual activity in [7] was 85%; in test [8], 99%; in [9], 96%; in [10] it was 89%; in [11] it was 90%; in test [12], 89%. Further, the residual activity in [13] stood at 81%; in [14], 90%; in [15], 89%; in test [16] it was 104%; in test [17] it was 87%; in test [18] it was 93%. Further, the residual activity in test [19] came out at 94%; in test [20], 88%.
For the molecule `CC(=O)O/N=C1\C(=C2\C(=O)Nc3cc(Br)ccc32)Nc2ccccc21`, the residual activity is 73% in [1]; 51% in [2]; 60% in [3]; 67% in [4]; 101% in [5]; 87% in test [6]. In addition, the residual activity in [7] is 82%; in test [8], 84%; in test [9], 92%; in test [10], 86%; in test [11] it was 92%; in [12], 86%. The residual activity in test [13] was found to be 92%; in [14] it was 59%; in test [15], 21%; in [16] it was 86%; in test [17], 87%; in test [18] it was 6%. Moreover, the residual activity in test [19] was found to be 0%; in [20] it was 29%.
For the molecule `Nc1nc(Nc2ccc(S(N)(=O)=O)cc2)nn1C(=S)Nc1c(F)cccc1F`, the residual activity in test [1] was 0%; in test [2], 0%; in test [3], 51%; in test [4] it was 30%; in test [5], 91%; in test [6] it was 71%. The residual activity is 6% in test [7]; 3% in test [8]; 4% in test [9]; -1% in [10]; 16% in [11]; 12% in test [12]. In addition, the residual activity is 12% in test [13]; 78% in test [14]; 23% in test [15]; -1% in test [16]; -2% in [17]; 0% in test [18]. Besides, the residual activity is -1% in test [19] and 0% in [20].

These data come from ChEMBL document CHEMBL2218924, “A broad activity screen in support of a chemogenomic map for kinase signalling research and drug discovery” (Biochem J, 2013).
